Inconclusive results are not listed. Entries that show only a call come without a potency. Values without a mark were called inactive. Calls of active or inactive are those of the source. The call rests on the fitted dose curve; in most records, active means well fitted cell-killing curve with a large enough effect; inconclusive means small, poorly fitted or top-dose-only effect, or effect the other way; inactive means flat fitted curve, though single readings scatter.
Tested on: Hek293T
Test: Primary qHTS to identify gynecologic anti-cancer compounds using libraries of approved drugs and bioactive compounds (AID 1345084); further: nearly all actives have a fitted effect of over 55% in size
Conditions: Gynecologic cancer cell panel viability, ATPlite luminescence, 48 h, control line for the selectivity index; series mostly up to 57.5 µM
How it was run: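 48 h compound exposure at 37 C, 5% CO2; five-point qHTS. ATPlite luminescence readout of cell ATP.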
Potency means the concentration at half of the fitted maximal effect.

Compound	Potency	activity change, negative = cytotoxicity
CCN1CCc2nc(N)oc2CC1	inactive	–
CCn1cc(C(=O)O)c(=O)c2cc3c(cc21)OCO3	inactive	–
CCc1c(C)[nH]c2c1C(=O)C(CN1CCOCC1)CC2 (stereo not drawn)	inactive	–
COC(=O)[C@@H](N)Cc1ccc(O)c(O)c1	inactive	–
CCOC(=O)c1cnc2c(cnn2CC)c1NN=C(C)C	inactive	–
Cc1scc2c1N(C(=O)CN1CCN(C)CC1)c1ccccc1NC2=O	inactive	–
CC(C)(C)NCC(O)c1cc(O)cc(O)c1 (stereo not drawn)	inactive	–
C[N+](C)(C)CCOC(N)=O	inactive	–
NC(=O)c1cn(Cc2c(F)cccc2F)nn1	inactive	–
CC(=O)OC(C)C[N+](C)(C)C (stereo not drawn)	inactive	–
NC(Cc1ccc(Cl)cc1)C(=O)O (stereo not drawn)	–	0.47% [at 0.462 µM]
FC(F)(F)c1ccccc1-n1ccnc1	inactive	–
CCCCNc1ccc(C(=O)OCCN(C)C)cc1	inactive	–
O=C(O)CCCCCCCC(=O)O	inactive	–
O=C(O)CN(CCOCCOCCN(CC(=O)O)CC(=O)O)CC(=O)O	–	-0.823% [at 0.462 µM]
CC(=O)[C@]1(O)Cc2c(O)c3c(c(O)c2[C@@H](O[C@H]2C[C@H](N)[C@H](O)[C@H](C)O2)C1)C(=O)c1ccccc1C3=O	0.708 µM (active)	–
CCN1CCC[C@H]1CNC(=O)c1c(O)c(Cl)cc(Cl)c1OC	inactive	–

Compound	Potency	activity change, negative = cytotoxicity
CCCN(CCC)C(=O)C(CCC(=O)O)NC(=O)c1ccccc1 (stereo not drawn)	inactive	–
CN1C[C@H](C(=O)N[C@]2(C)O[C@@]3(O)[C@@H]4CCCN4C(=O)[C@H](Cc4ccccc4)N3C2=O)C[C@@H]2c3cccc4[nH]cc(c34)C[C@H]21	inactive	–
C[n+]1cc2c3c(ccc2c2ccc4cc5c(cc4c21)OCO5)OCO3	8.91 µM (active)	–
NC(N)=NC(=O)Cc1c(Cl)cccc1Cl	inactive	–
O=C(O)CN(CCN(CC(=O)O)CC(=O)O)CCN(CC(=O)O)CC(=O)O	inactive	–
CN=C(NC#N)NCCSCc1nc[nH]c1C	inactive	–
NC/C=C/C(=O)O	inactive	–
Cc1ccc(/C(=C\CN2CCCC2)c2ccccn2)cc1	inactive	–
CCCN(CCC)CCc1cccc2c1CC(=O)N2	inactive	–
NC(=O)c1ncn([C@@H]2O[C@H](CO)[C@@H](O)[C@H]2O)c1O	inactive	–
CC(C)[N+](C)(CCOC(=O)C1c2ccccc2Oc2ccccc21)C(C)C	inactive	–
O=C(O)CP(=O)(O)O	inactive	–
CCN(CC)CC(=O)Nc1c(C)cccc1C	inactive	–
NCCCNCCSP(=O)(O)O	–	-0.973% [at 11.6 µM]
Brc1c(NC2=NCCN2)ccc2nccnc12	inactive	–
c1ccc2c(c1)CCCC2C1=NCCN1 (stereo not drawn)	inactive	–

— PubChem BioAssay (NCATS)
